Measurements: PubChem BioAssay (EPA / NIEHS)
Calls of active or inactive are those of the source. Rule for the calls: active = hit-call score of the fitted dose curve at least 0.9, where 1 is the maximum; inactive = score below 0.9.

Experiments:
Conditions in all cases: mRNA level, 48 h; actives raise or lower the signal
[1] = read-out: JUN Transcription Factor, JUN (gene 3725); assay: LTEA_HepaRG_JUN: Life Technologies and Expression Analysis (LTEA) Assay for JUN Transcription Factor using HepaRG (AID 2283513)
How it was run: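 Human HepaRG liver cells receive test chemicals in 0.5% DMSO for 48 h across an eight-point range topping at 100 uM. Expression changes in JUN are scored in both directions against the DMSO vehicle.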

[2] = read-out: Lipase C (LIPC), LIPC (gene 3990); assay: LTEA_HepaRG_LIPC: Life Technologies and Expression Analysis (LTEA) Assay for Lipase C (LIPC) using HepaRG (AID 2283514)
How it was run: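 Differentiated human HepaRG cells in serum-free induction medium were exposed in duplicate for 48 h to eight concentrations (top 100 uM, half-log steps, 0.5% DMSO). LIPC mRNA was quantified by TaqMan qRT-PCR, normalized to ACTB, GAPDH and POLR2A, with bidirectional fitting versus DMSO.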

[3] = read-out: Lipoprotein lipase (LPL), LPL (gene 4023); assay: LTEA_HepaRG_LPL: Life Technologies and Expression Analysis (LTEA) Assay for Lipoprotein lipase (LPL) using HepaRG (AID 2283515)
How it was run: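 Differentiated human HepaRG cells in serum-free induction medium were exposed in duplicate for 48 h to eight half-log concentrations (top 100 uM) in 0.5% DMSO. LPL mRNA was quantified by TaqMan qRT-PCR, normalized to ACTB, GAPDH and POLR2A.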

[4] = read-out: MicroRNA 122 (MIR122), gene 406906; assay: LTEA_HepaRG_MIR122: Life Technologies and Expression Analysis (LTEA) Assay for MicroRNA 122 (MIR122) using HepaRG (AID 2283516); note: the transcript read is the microRNA miR-122
How it was run: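 HepaRG, 48 h exposure, 8-pt half-log from 100 uM, 0.5% DMSO; TaqMan qRT-PCR; bidirectional fit vs DMSO.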

[5] = read-out: matrix metalloproteinase-10 (MMP10), MMP10 (gene 4319); assay: LTEA_HepaRG_MMP10: Life Technologies and Expression Analysis (LTEA) Assay for matrix metalloproteinase-10 (MMP10) using HepaRG (AID 2283517)
How it was run: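 HepaRG, collagen I, ~100,000 cells/well; serum-free induction medium; 48 h exposure, duplicate, 8-pt half-log to 100 uM, 0.5% DMSO. Readout: TaqMan qRT-PCR, normalized to ACTB/GAPDH/POLR2A; bidirectional fit vs DMSO.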

MYC, MYC (gene 4609) = assay: LTEA_HepaRG_MYC: Life Technologies and Expression Analysis (LTEA) Assay for MYC using HepaRG (AID 2283518)
How it was run: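 Cells are thawed, plated and cultured 48 h, then treated for 48 h with test chemicals (eight half-log concentrations from 100 uM, 0.5% DMSO vehicle). RNA is isolated and MYC expression quantified by qRT-PCR against three housekeeping genes.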

[6] = read-out: matrix metalloproteinase-3 (MMP3), MMP3 (gene 4314); assay: LTEA_HepaRG_MMP3: Life Technologies and Expression Analysis (LTEA) Assay for matrix metalloproteinase-3 (MMP3) using HepaRG (AID 2283519)
How it was run: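 Differentiated human HepaRG cells, plated 48 h on collagen I, were exposed in duplicate for 48 h in serum-free induction medium to eight half-log concentrations up to 100 uM in 0.5% DMSO. MMP3 mRNA was quantified by TaqMan qRT-PCR, normalised to ACTB, GAPDH and POLR2A.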

[7] = read-out: Paternally Expressed 10 (PEG10), PEG10 (gene 23089); assay: LTEA_HepaRG_PEG10: Life Technologies and Expression Analysis (LTEA) Assay for Paternally Expressed 10 (PEG10) using HepaRG (AID 2283520);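 for AC50: PEG10 transcript by qRT-PCR normalised to ACTB GAPDH and POLR2A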
How it was run: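 Chemicals tested on HepaRG cells for 48 h, highest concentration 100 uM. PEG10 expression assessed by qRT-PCR relative to DMSO control.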

[8] = read-out: Nuclear factor NF-kappa-B p105 subunit (Homo sapiens) (UniProt P19838); assay: LTEA_HepaRG_NFKB1: Life Technologies and Expression Analysis (LTEA) Assay for Nuclear Factor Kappa B Subunit 1 (NFKB1) using HepaRG (AID 2283521)
How it was run: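 NFKB1 transcript was measured by TaqMan qRT-PCR on Fluidigm arrays, normalised to three housekeeping genes and fitted in both directions against 0.5% DMSO. HepaRG cells were dosed in duplicate for 48 h in serum-free induction medium, eight half-log steps from 100 uM.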

[9] = read-out: Protein phosphatase 2A (PPP2R4), PTPA (gene 5524); assay: LTEA_HepaRG_PPP2R4: Life Technologies and Expression Analysis (LTEA) Assay for Protein phosphatase 2A (PPP2R4) using HepaRG (AID 2283522)
How it was run: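 Gene-expression endpoint in HepaRG hepatic cells: 48 h treatment across eight half-log concentrations up to 100 uM in 0.5% DMSO. PPP2R4 mRNA by qRT-PCR, normalized to three endogenous control genes.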

[10] = read-out: Phosphatase and tensin (PTEN), PTEN (gene 5728); assay: LTEA_HepaRG_PTEN: Life Technologies and Expression Analysis (LTEA) Assay for Phosphatase and tensin (PTEN) using HepaRG (AID 2283523)
How it was run: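 Differentiated human HepaRG cells, plated 48 h then switched to serum-free induction medium, were exposed in duplicate for 48 h to eight half-log concentrations up to 100 uM in 0.5% DMSO. PTEN mRNA measured by TaqMan qRT-PCR, normalized to ACTB/GAPDH/POLR2A, bidirectional fit versus DMSO.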

[11] = read-out: solute carrier (SLC22A1), SLC22A1 (gene 6580); assay: LTEA_HepaRG_SLC22A1: Life Technologies and Expression Analysis (LTEA) Assay for solute carrier (SLC22A1) using HepaRG (AID 2283524)
How it was run: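 Human HepaRG cells were plated 48 h, switched to serum-free induction medium, then exposed in duplicate for 48 h to 8-point half-log series from 100 uM in 0.5% DMSO. SLC22A1 mRNA measured by qRT-PCR, normalized to ACTB/GAPDH/POLR2A, fitted bidirectionally versus DMSO.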

[12] = read-out: Pyruvate Dehydrogenase Kinase 4 (PDK4), PDK4 (gene 5166); assay: LTEA_HepaRG_PDK4: Life Technologies and Expression Analysis (LTEA) Assay for Pyruvate Dehydrogenase Kinase 4 (PDK4) using HepaRG (AID 2283525)
How it was run: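 Differentiated human HepaRG cells, pre-cultured 48 h, were exposed in duplicate for 48 h in serum-free induction medium to eight half-log concentrations up to 100 uM in 0.5% DMSO. PDK4 mRNA was quantified by qRT-PCR, normalized to ACTB, GAPDH and POLR2A, bidirectional fitting versus DMSO.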

[13] = read-out: NAD(P)H dehydrogenase [quinone] 1 (NQO1), NQO1 (gene 1728); assay: LTEA_HepaRG_NQO1: Life Technologies and Expression Analysis (LTEA) Assay for NAD(P)H dehydrogenase [quinone] 1 (NQO1) using HepaRG (AID 2283526)
How it was run: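 Human HepaRG hepatic cells received chemicals for 48 h in serum-free induction medium with 0.5% DMSO, up to 100 uM. Expression was assessed by TaqMan qRT-PCR against housekeeping controls and fitted bidirectionally against DMSO.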

[14] = read-out: Nuclear factor erythroid 2-related factor 2 (Homo sapiens) (UniProt Q16236); assay: LTEA_HepaRG_NFE2L2: Life Technologies and Expression Analysis (LTEA) Assay for Nuclear factor erythroid 2-related factor 2 (NFE2L2) Transcription Factor using HepaRG (AID 2283527)
How it was run: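 Differentiated human HepaRG cells in serum-free induction medium were exposed for 48 h to eight concentrations (top 100 uM, half-log dilutions, 0.5% DMSO), in duplicate. NFE2L2 mRNA was quantified by TaqMan qRT-PCR, normalized to ACTB, GAPDH and POLR2A, with bidirectional fitting versus DMSO.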

[15] = read-out: succinate dehydrogenase complex iron sulfur subunit B (SDHB), SDHB (gene 6390); assay: LTEA_HepaRG_SDHB: Life Technologies and Expression Analysis (LTEA) Assay for succinate dehydrogenase complex iron sulfur subunit B (SDHB) using HepaRG (AID 2283528)
How it was run: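 SDHB transcript level read by TaqMan qRT-PCR, housekeeping-normalised (ACTB, GAPDH, POLR2A), after 48 h chemical treatment of plated HepaRG cells; eight concentrations top 100 uM, half-log steps, 0.5% DMSO, duplicates; fitted both directions against DMSO.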

[16] = read-out: Signal transducer and activator of transcription 3 (Homo sapiens) (UniProt P40763); assay: LTEA_HepaRG_STAT3: Life Technologies and Expression Analysis (LTEA) Assay for Signal transducer and activator of transcription (STAT3) using HepaRG (AID 2283529)
How it was run: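 Differentiated human HepaRG cells in serum-free induction medium were exposed in duplicate for 48 h to eight half-log concentrations up to 100 uM in 0.5% DMSO. STAT3 mRNA was quantified by TaqMan qRT-PCR, normalized to ACTB, GAPDH and POLR2A, and fitted bidirectionally against DMSO.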

[17] = read-out: solute carrier (SLCO1B1), SLCO1B1 (gene 10599); assay: LTEA_HepaRG_SLCO1B1: Life Technologies and Expression Analysis (LTEA) Assay for solute carrier (SLCO1B1) using HepaRG (AID 2283530)
How it was run: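 Gain or loss of SLCO1B1 mRNA is fitted against the 0.5% DMSO vehicle in human HepaRG liver cells treated 48 h at up to 100 uM in half-log steps. Expression comes from qRT-PCR normalized to endogenous controls.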

[18] = read-out: sulfotransferase 2A1 (SULT2A1), SULT2A1 (gene 6822); assay: LTEA_HepaRG_SULT2A1: Life Technologies and Expression Analysis (LTEA) Assay for sulfotransferase 2A1 (SULT2A1) using HepaRG (AID 2283531)
How it was run: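 Cells were plated and cultured 48 h, switched to serum-free induction medium, then dosed in duplicate for 48 h (8 concentrations, max 100 uM). RNA was isolated and SULT2A1 expression measured by qRT-PCR; gain or loss of signal fitted relative to DMSO.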

[19] = read-out: Transforming Growth Factor (TGFA), TGFA (gene 7039); assay: LTEA_HepaRG_TGFA: Life Technologies and Expression Analysis (LTEA) Assay for Transforming Growth Factor (TGFA) using HepaRG (AID 2283532)
How it was run: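 Differentiated human HepaRG cells, plated 48 h then switched to serum-free induction medium, were exposed in duplicate for 48 h to 8-point half-log series from 100 uM in 0.5% DMSO. TGFA mRNA measured by qRT-PCR, normalized to ACTB/GAPDH/POLR2A, bidirectional fit versus DMSO.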

Measured: AC50

Nuclear factor erythroid 2-related factor 2 (Homo sapiens), sequence (Q16236 whole entry, looked up): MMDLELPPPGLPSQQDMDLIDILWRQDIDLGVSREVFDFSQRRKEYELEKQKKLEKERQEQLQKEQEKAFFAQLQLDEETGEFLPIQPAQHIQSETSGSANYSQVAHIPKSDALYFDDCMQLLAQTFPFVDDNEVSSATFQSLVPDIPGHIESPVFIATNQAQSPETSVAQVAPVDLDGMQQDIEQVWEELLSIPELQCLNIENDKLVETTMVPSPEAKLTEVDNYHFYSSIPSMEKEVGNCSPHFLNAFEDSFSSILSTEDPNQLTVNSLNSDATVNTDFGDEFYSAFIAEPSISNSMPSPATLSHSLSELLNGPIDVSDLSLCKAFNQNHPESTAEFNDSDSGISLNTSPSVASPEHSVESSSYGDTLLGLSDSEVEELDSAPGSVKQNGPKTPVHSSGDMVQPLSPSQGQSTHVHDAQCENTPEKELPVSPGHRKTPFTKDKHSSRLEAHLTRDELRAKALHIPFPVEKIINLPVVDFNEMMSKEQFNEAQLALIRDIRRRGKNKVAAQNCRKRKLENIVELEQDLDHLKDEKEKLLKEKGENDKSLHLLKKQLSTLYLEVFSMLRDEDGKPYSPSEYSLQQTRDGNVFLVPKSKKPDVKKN
Signal transducer and activator of transcription 3 (Homo sapiens), sequence (P40763 whole entry, looked up): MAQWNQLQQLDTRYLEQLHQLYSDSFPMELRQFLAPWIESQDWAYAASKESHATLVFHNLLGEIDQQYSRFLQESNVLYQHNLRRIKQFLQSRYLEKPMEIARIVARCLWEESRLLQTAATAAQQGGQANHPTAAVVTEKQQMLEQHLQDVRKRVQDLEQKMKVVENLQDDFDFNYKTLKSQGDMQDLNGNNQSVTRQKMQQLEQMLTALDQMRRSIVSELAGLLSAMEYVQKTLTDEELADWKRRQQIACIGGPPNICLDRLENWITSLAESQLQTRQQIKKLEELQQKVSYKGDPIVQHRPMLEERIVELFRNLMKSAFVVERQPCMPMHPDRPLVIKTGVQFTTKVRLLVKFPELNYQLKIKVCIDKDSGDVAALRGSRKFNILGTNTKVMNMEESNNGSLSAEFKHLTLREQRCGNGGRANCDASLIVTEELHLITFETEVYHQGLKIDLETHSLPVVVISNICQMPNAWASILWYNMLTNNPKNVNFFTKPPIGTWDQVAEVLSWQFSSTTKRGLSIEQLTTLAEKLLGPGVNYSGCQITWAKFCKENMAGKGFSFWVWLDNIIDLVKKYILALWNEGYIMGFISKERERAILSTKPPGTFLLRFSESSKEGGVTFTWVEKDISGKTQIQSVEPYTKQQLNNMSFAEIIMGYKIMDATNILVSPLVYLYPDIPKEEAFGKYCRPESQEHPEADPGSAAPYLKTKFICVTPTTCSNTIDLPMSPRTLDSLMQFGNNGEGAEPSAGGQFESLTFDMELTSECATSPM
Nuclear factor NF-kappa-B p105 subunit (Homo sapiens), sequence (P19838 whole entry, looked up): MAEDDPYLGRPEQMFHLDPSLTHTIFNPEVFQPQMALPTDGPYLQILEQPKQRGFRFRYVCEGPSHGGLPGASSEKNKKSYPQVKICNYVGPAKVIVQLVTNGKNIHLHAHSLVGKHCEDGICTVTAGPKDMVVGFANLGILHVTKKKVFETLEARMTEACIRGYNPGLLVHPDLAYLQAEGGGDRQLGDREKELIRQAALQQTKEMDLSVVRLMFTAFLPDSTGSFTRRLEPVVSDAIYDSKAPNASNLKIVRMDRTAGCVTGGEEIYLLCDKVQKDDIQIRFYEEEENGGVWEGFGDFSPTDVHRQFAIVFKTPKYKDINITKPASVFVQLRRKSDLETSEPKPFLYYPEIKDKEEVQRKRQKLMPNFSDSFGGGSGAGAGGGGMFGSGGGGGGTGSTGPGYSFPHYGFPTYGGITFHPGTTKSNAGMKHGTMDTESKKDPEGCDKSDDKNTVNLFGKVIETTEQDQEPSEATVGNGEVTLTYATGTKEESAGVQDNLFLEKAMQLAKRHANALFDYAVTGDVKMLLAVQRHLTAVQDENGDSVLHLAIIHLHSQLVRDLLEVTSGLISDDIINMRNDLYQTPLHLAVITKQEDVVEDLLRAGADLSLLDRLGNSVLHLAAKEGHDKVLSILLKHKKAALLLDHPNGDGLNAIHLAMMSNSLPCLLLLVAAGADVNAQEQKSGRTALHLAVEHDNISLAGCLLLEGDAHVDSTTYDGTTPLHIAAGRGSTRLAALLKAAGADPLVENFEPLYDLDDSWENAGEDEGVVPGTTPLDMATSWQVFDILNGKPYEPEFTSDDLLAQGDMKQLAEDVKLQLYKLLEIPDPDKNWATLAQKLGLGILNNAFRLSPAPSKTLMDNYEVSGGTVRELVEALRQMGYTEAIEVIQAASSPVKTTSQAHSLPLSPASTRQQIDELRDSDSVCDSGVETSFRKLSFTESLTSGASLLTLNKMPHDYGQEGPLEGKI

CCCCN1C(=O)[C@@H]([C@H](O)C2CCCCC2)NC(=O)C12CCN(Cc1ccc(Oc3ccc(C(=O)O)cc3)cc1)CC2
inactive: [1] | [8] | [19]
active: [2] 3.67 µM | [3] 1.71 µM | [4] 3.52 µM | [5] 11.9 µM | MYC, MYC (gene 4609) 7.67 µM | [6] 0.267 µM | [7] 1.01 µM | [9] 3.88 µM | [10] 2.98 µM | [11] 1.72 µM | [12] 2.61 µM | [13] 4.6 µM | [14] 2 µM | [15] 1.56 µM | [16] 3.21 µM | [17] 1.92 µM | [18] 3.91 µM

CCN(CC)C(=S)SSC(=S)N(CC)CC
not listed: [18]
inactive: all other assays above

NC(=O)N(O)[C@@H]1COc2cc(OCc3ccccc3)ccc21
inactive: all assays above
